Screening data: PubChem, National Center for Advancing Translational Sciences (NCATS)
Many of the other results were omitted from the sample, so hits are more common in it than they were.
Giardia FBPA inh: Giardia lamblia aldolase inhibition; A8B2U2; purified Giardia FBPA; Potency, µM (titrated, usually from 59.6 µM), inactives show at the top dose activity, negative = inhibition, hits mostly inhibitors; 0.71% of 290,000 active; AID 2451; also: potency is read from the fitted curve at half-maximal effect; % is scaled to controls: 0 for no effect and ±100 for the full control effect; nearly all actives have a fitted effect of over 55% in size
Target sequence (A8B2U2 whole entry, looked up): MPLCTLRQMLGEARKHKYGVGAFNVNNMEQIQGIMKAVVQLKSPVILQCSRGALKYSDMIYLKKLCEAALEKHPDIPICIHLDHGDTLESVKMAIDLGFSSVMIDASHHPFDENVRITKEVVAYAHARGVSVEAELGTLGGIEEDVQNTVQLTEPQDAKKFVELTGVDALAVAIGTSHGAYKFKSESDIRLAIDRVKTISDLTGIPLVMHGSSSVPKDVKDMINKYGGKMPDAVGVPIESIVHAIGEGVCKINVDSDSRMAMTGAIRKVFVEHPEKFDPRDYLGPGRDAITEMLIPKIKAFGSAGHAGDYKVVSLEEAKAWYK
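Giardia FBPA (40 nM reagent) was preincubated 10 min at RT with compound (up to 57.5 uM final), then substrate plus GAPDH/TPI/NAD/arsenate coupling system with diaphorase/resazurin was added; resorufin fluorescence (525/598 nm) was read after 20 min.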
Sm TGR inh: inhibitors of Schistosoma mansoni thioredoxin glutathione reductase; Q962Y6; AID 485364; 3% of 360,000 active; purified TGR, DTNB reduction, TNB absorbance 405 nm; Potency, µM (series often up to 114 µM), inactives show at the highest dose activity change, negative = inhibition, hits mostly inhibitors; also: potency is read from the fitted curve at half-maximal effect; % is scaled to controls: 0 for no effect and ±100 for the full control effect; nearly all actives have a fitted effect of over 60% in size
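First, TGR (20 nM dispensed) and NADPH were mixed with compound. Second, a 15 min room-temperature incubation followed. Third, further NADPH and then DTNB were added to start the reaction. Finally, TNB absorbance was monitored kinetically.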
Shiga inhibitor: Shiga toxin inhibition. AID 2315. 9.2% of 290,000 active. Vero cells, Shiga toxin protein synthesis inhibition reporter. inhibition, % at 38.7 µM; in the data active = inhibition mostly above about 28%, no sharp cut-off; inactive = mostly below about 43%; also: 0% is about no effect
Cycloheximide cs: affects cycloheximide protein synthesis inhibition readout, counter-screen; cell reporter, cycloheximide protein synthesis inhibition counterscreen; 12% of 300,000 active; max response, %; in the data active = max response mostly above about 13%, no sharp cut-off; inactive = mostly below about 14%; also: read at 38.3 µM for the half of the compounds with a filed dose; 0% is about no effect
LmPK inh: LmPK (Leishmania mexicana) enzyme inhibition; Q27686; purified LmPK, Kinase-Glo ATP luminescence, 1 h; Potency, µM (top dose mostly 57.5 µM), without a hit: at the top dose activity change, negative = inhibition, most hits filed as inhibitors; 0.37% of 290,000 active; also: potency is read from the fitted curve at half-maximal effect; % is scaled to controls: 0 for no effect and ±100 for the full control effect
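In 50 mM imidazole pH 7.2 with 7 mM MgCl2, LmPK (0.1 nM) turned over PEP (0.5 mM) and ADP (0.1 mM) for 1 h at room temperature. Luciferase read-out of ATP.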
TbPYK inhibitor: T. brucei pyruvate kinase inhibition; Potency, µM (series often up to 76.8 µM), inactives show at the highest dose activity, negative = inhibition, usual class: inhibitors; TbPYK enzyme, Kinase-Glo Plus ATP luminescence, 45 min; AID 624173; 0.12% of 410,000 active; also: potency is read from the fitted curve at half-maximal effect; % is scaled to controls: 0 for no effect and ±100 for the full control effect; nearly all actives have a fitted effect of over 50% in size
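Enzyme and substrate buffer are dispensed first and compound is pin-transferred. ADP at 130 uM final then starts the reaction, which runs 45 min at room temperature. Detection reagent is added for 10 min before luminescence is imaged.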
* = called active by the depositor; ? = inconclusive; / = not tested or not shown; [ ] = dose if it differs, or a comment. Unless noted, calls follow the shape of the dose curve; as a rule, active = well fitted curve in the direction sought with a large enough effect; inconclusive = small, poorly fitted or top-dose-only effect, or another doubt; inactive = no such curve, though single readings can be large; an effect the other way counts as inactive or inconclusive.

SMILES	Giardia FBPA inh	Sm TGR inh	Shiga inhibitor	Cycloheximide cs	LmPK inh	TbPYK inhibitor
CCNC(=S)N1CCN(c2nc(-c3ccc(F)cc3)cs2)CC1	6.2%	-2.6%	20.7	9.7*	0.5%	-5.9%
CCOC(=O)c1c(C)[nH]c(C(=O)Cn2c(=O)oc3ccccc32)c1C	2.9%	3.7%	16.4	29.8*	3.2%	2.0%
COc1ccc(OCCn2c(NC(=O)c3ccco3)nc3ccccc32)cc1	7.7%	0.6%	67.8	20.3*	-1.6%	-1.4%
O=C1C2ON(c3ccccc3)C(c3cccnc3)C2C(=O)N1Cc1ccccc1 (configuration not stated)	3.7%	39.8µM*	-17.7	-5.8	1.6%	3.0%
CCC(=O)c1ccc(OCC(=O)OCC(=O)Nc2cccc(S(=O)(=O)N3CCOCC3)c2)cc1	/	/	/	/	/	-17.9%
CCOc1ccc2oc(=O)cc(CN3CCN(Cc4ccc(F)cc4)CC3)c2c1	/	?	/	/	/	5.2%
CC(c1ccco1)N(C(=O)COc1ccc(Cl)cc1)c1ccccn1 (configuration not stated)	4.5%	?	134.6*	39.1*	-7.3%	-4.7%
CCN1C(C)=C(C(=O)OC)C(c2ccccc2)N2C(=O)[C@](O)(C(=O)OC)C(c3ccccc3)C(C(C)=O)=C12 (some centres not stated)	0.5%[12.9 µM]	/	/	/	/	/
CCCCN(CC)C(=O)c1cc2c(=O)n3cccc(C)c3nc2s1	-2.0%	?	17.2	11.7	0.7%	-15.4%
O=c1cc(-c2ccccc2)nc(SCc2nc(-c3cccc(C(F)(F)F)c3)no2)[nH]1	/	-3.4%	/	/	/	0.6%[15.4 µM]
COc1ccc(CN2CCC3CC2c2cc(Cl)ccc23)cc1 (configuration not stated)	/	/	/	/	/	1.8%
O=C(Nc1c(F)cc(F)cc1Br)c1ccco1	-8.1%	44.7µM*	3.7	-0.3	1.2%	-2.5%
Clc1ccccc1CN1CCN(/N=C/C=C/c2ccco2)CC1	-4.3%	15.8µM*	58.1*	26.4*	4.0%	-7.3%
O=C(NCc1ccc(Cl)cc1Cl)C1CCN(S(=O)(=O)c2ccc3c(c2)OCCCO3)CC1	3.1%	0.3%	14.9	18.7*	-2.8%	-13.3%
COC(=O)c1cn[nH]c1NC(=S)Nc1ccc(C)cc1Cl	9.5%	-24.2%	74.5*	27.2*	-0.1%	-1.2%
COc1ccc(/C=C2/CCOC2=O)cc1	7.8%	-0.7%	-1.7	17.8*	-1.9%	-8.1%
COC(=O)C1=C(C)N(Cc2ccco2)C(=O)N[C@@H]1c1cccc(C(F)(F)F)c1	2.4%	28.2µM*	-11.0	-4.3	3.3%	/
CC(CCc1ccccc1)NC(=O)COC(=O)c1ccc([N+](=O)[O-])cc1 (configuration not stated)	4.3%	3.6%	-9.1	1.2	1.1%	1.1%
COC(=O)c1ccccc1NC(=O)c1nc(S(=O)(=O)Cc2ccccc2)ncc1Cl	/	2.82µM*	-1.8	-9.8	-4.2%	2.7%
Cc1cc(C)c2c(N)c(C(=O)Nc3ccccc3F)sc2n1	3.5%	-21.8%	41.1*	33.7*	-1.6%	0.4%
CCN(CC)S(=O)(=O)c1ccc2c(c1)N(CC(=O)NCCCN1CCN(c3cc(Cl)ccc3C)CC1)C(=O)CO2	/	5.5%	/	/	/	3.9%
CC(C)[C@H](NC(=O)c1ccco1)C(=O)OCC(=O)N1CCc2ccccc21	-1.2%	-14.0%	73.2*	14.4*	1.4%	-1.3%
CC1CCN(C(=O)c2ccc3c(c2)OCO3)CC1	/	15.2%	3.4	9.3	-3.4%	-3.0%
O=C(CCn1cccn1)Nc1ccc2c(c1)OCO2	-10.3%	8.2%	39.5*	35.8*	-4.3%	-0.2%
COc1cc2c(cc1OC)C(COc1ccc3c(C)cc(=O)oc3c1)N(C(=O)c1cccc(OC)c1OC)CC2 (configuration not stated)	/	6.9%	/	/	/	-0.4%
SMILES	Giardia FBPA inh	Sm TGR inh	Shiga inhibitor	Cycloheximide cs	LmPK inh	TbPYK inhibitor
CCOC(=O)c1sc(NC(=O)c2ccco2)nc1-c1ccccc1	4.4%	-3.7%	18.0	-2.5	4.6%	-3.8%
Cc1ccc(NC(=O)c2c(C)nc3ccccn23)cc1C	-9.0%	-5.1%	56.9*	41.2*	0.8%	1.4%
COC(=O)c1cccc(C23CC4(C2)[C@H](CN(CC2CCCCC2)[C@@H]4c2ccccc2)C3c2ccc(C(F)(F)F)cc2)c1 (some centres not stated)	-0.4%	/	/	/	/	/
C/C(=N/NC(=O)c1ccoc1C)c1cccc(NC(=O)C(F)(F)F)c1	-0.1%	-1.1%	104.5*	59.4*	-5.8%	-0.1%
Cc1cccc(N2CCN(C(=O)c3c(C)oc4nc(C)nc(N5CCCC5)c34)CC2C)c1 (configuration not stated)	/	0.8%	/	/	/	-6.8%
CCSc1nnc(NC(=O)c2ccc3ccccc3n2)s1	-18.1%	-2.3%	120.5*	26.0*	-17.1%	-5.0%
Cn1c(CNC(=O)c2ccco2)nnc1SCC(=O)c1ccc(F)cc1	/	10µM*	-1.8	6.3	-9.7%	-5.7%
O=C(Nc1ccc(N2CCN(C(=O)c3ccco3)CC2)cc1)c1ccccc1Br	/	-52.8%	-30.3	8.7	-23.2%	-4.5%
Cc1sc(NC(=O)c2ccco2)nc1-c1ccccc1	1.9%	-13.9%	102.7*	44.5*	-9.8%	-7.8%
C[C@H]1CN=C2N(CCNC(=O)CCC3CCCCC3)[C@H](Cc3ccc(O)cc3)CN21	3.7%	-27.3%	-14.5	0.5	-0.4%	-13.2%
O=c1[nH]c(=O)n(CCC2=CCCCC2)c(O)c1/C=N/Nc1cccc2ccccc12	-28.3%	20µM*	13.1	1.5	-2.7%	7.5%
O=C(CCN1C(=O)/C(=C/C=C/c2ccccc2)SC1=S)Nc1ccccn1	-5.1%	-1.3%	-23.4	-10.1	-1.0%	-11.2%
Cc1ccc(C(=O)O)c(C(=O)Nc2nc(C)cs2)c1	0.9%	0.0%	-7.7	-2.8	-7.0%	5.4%
Cc1ccc(S(=O)(=O)Nc2ccc(NS(=O)(=O)c3ccc(C)cc3)c3ncccc23)cc1	-11.0%	/	9.7	13.3	/	/
Cc1nc2ccccc2nc1SCC(=O)c1ccccc1	-1.1%	-0.1%	18.8	16.1	-0.1%	-0.1%
CCOc1ccc(Nc2nc(-c3cccnc3)cs2)cc1	-4.9%	0.1%	57.4*	40.2*	-4.7%	3.8%
CC(=O)N1CCN(C(=O)c2ccc(S(=O)(=O)Nc3ccccc3F)cc2)CC1	/	-3.7%	/	/	/	6.0%
Cc1ccc(/C=N/NC(=O)Cc2ccc(O)cc2)s1	-4.0%	-0.9%	25.5	27.2*	0.4%	0.1%
N/C(=N\OC(=O)c1ccc(Cl)cc1[N+](=O)[O-])c1cccnc1	-3.8%	-14.2%	55.6*	44.5*	0.2%	-8.1%
CC(C)OC(=O)C(C(=O)C(F)(F)F)c1cc(NS(=O)(=O)c2ccc3c4c(cccc24)C(=O)N3)ccc1O (configuration not stated)	/	-15.8%	/	/	/	-11.9%
Cc1cc(SCC(=O)c2ccc(O)c(O)c2)nc2ccccc12	-21.3%	2.82µM*	-12.1	-3.0	4.6%	-5.9%
Cc1cccc(OCCSc2ncnc3nc[nH]c23)c1	2.1%	1.5%	20.6	14.8*	-2.9%	-2.2%
O=C1c2ccc([N+](=O)[O-])cc2C(=O)N1c1ccc(Cl)cn1	-19.3%	-7.3%	-2.3	-1.0	2.7%	14.4%
COc1ccc(OCc2nc3ccccc3[nH]2)cc1	-1.6%	-18.7%	152.1*	30.2	17.8µM*	-8.6%
CS(=O)(=O)c1ccc(C(=O)OCC(=O)NC(=O)C2COc3ccccc3O2)cc1[N+](=O)[O-] (configuration not stated)	/	/	/	/	/	1.5%
